Assay outcomes deposited in PubChem BioAssay by National Center for Advancing Translational Sciences (NCATS).
aSyn yeast inh: alpha-synuclein toxicity inhibition in yeast | hit rate 0.14% among 370,000 | Yeast expressing alpha-synuclein, growth rescue, BacTiter-Glo, 24 h | AID 652106 | Potency, µM (series often up to 46.1 µM), for the others: at the highest dose growth rescue (activation), most hits filed as activators; also: % of control where 0% means no effect; nearly all actives have a fitted effect of over 65% in size
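Screening used galactose-induced yeast with toxic alpha-synuclein levels, exposed to compound for 24 hr at 30 deg C. Cell growth, read with BacTiter-Glo luminescence, gave the measured signal.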
MBNL1-CUG inh: MBNL1-poly(CUG) RNA binding inhibition; Q9NR56; TR-FRET MBNL1-His/biotin-(CUG)12 binding, 665/545 ratio; Potency, µM (series often up to 57.5 µM), inactives show at the top dose activity change, negative = inhibition, most hits filed as inhibitors; hit rate 0.036% among 280,000; active = well fitted inhibition curve with a large enough effect in the signal ratio, with a control signal flat, not every such curve was filed as active; inconclusive = small, poorly fitted or top-dose-only effect, or effect the other way, or a change in a side signal; inactive = no such curve, though single readings can be large or run the other way; the % refers to the signal ratio; also: % is scaled to controls: 0 for no effect and ±100 for the full control effect
Target sequence (Q9NR56 whole entry, looked up): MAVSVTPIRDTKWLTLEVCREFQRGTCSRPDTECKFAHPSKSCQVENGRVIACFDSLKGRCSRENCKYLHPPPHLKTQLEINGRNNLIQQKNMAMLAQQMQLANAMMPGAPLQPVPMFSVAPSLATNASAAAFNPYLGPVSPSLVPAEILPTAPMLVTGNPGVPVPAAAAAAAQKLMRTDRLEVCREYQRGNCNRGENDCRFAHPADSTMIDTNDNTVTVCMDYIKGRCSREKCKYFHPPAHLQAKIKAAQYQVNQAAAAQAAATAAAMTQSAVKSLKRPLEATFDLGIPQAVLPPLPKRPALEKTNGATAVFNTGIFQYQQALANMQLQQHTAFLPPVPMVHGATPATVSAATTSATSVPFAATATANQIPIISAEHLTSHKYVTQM
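Ratiometric TR-FRET (665 over 545 nm, excitation 340 nm) tracks disruption of MBNL1-His/biotin-(CUG)12 complex after 60 min at room temperature, with compounds at 92 nM to 58 uM final.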
FUS suppressor: suppressors of FUS proteinopathy in yeast; hit rate 0.24% among 390,000; Potency, µM (doses to about 76.6 µM), usual class: activators; S. cerevisiae FUS-expressing, growth rescue, OD600, 24 h;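 also: plate controls were DMSO vehicle for no effect and reference control for full effect; nearly all actives have a fitted effect of over 55% in size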
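S. cerevisiae expressing FUS from galactose induction served as the toxicity model. Growth after 24hr at 30C, read as absorbance at 600 nm, indicates suppression of toxicity; compounds dosed at several concentrations.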
Glioma ERSR ind: inducers of ER stress response in human glioma cells; hit rate 0.02% among 420,000; Potency, µM, for inactives: at the top dose activation, hits mostly activators; U87-MG GRP78 promoter luciferase reporter, 16 h; also: series mostly up to about 76 µM; % of control where 0% means no effect; nearly all actives have a fitted effect of over 35% in size
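ERSR induction read as luciferase luminescence (Bright-Glo, 10 min at room temperature) in stably transfected human U87-MG glioma cells exposed to compounds for 16 h, using GRP78 as sensor.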
TDP-43 yeast inh: inhibitors of TDP-43 toxicity in yeast | hit rate 1.8% among 410,000 | Potency, µM (highest dose often 46.1 µM), without a hit: top-dose growth rescue (activation), usual class: activators | TDP-43 expressing yeast growth rescue, BacTiter-Glo, 24 h; also: % of control where 0% means no effect; nearly all actives have a fitted effect of over 50% in size
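Cell-based yeast growth screen: TDP-43 expression induced in galactose, inoculum OD600=0.02 after raffinose pregrowth to mid-log. Read-out BacTiter-Glo luminescence at 24 hr, 30 deg C; inhibition of toxicity seen as signal increase.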
Abeta yeast res: compounds reversing amyloid beta toxicity in yeast; yeast expressing A-beta42, growth rescue, OD600, 48 h; response scale: 0% DMSO, 100% iron-clioquinol control; Potency, µM (titrated, usually from 46.1 µM), hits mostly activators; hit rate 0.063% among 410,000; AID 1347071; also: nearly all actives have a fitted effect of over 55% in size
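Yeast growth medium received pinned compounds, then yeast cells expressing toxic A-beta were added; plates incubated at 30 C for 48 hr. Growth read as absorbance at 600 nm, normalized to DMSO and equimolar FeCl3 plus clioquinol controls.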
Starred values were filed as active, the others as inactive; i = inactive; ? = inconclusive; · = not tested or not shown; ! = a repeat was not active; [ ] = another dose, or the depositor's remark. Sampled rows, rich in hits. Any-hit rate of the full collection: about 2%. Unless noted, calls follow the shape of the dose curve; as a rule, active = well fitted curve in the direction sought with a large enough effect; inconclusive = small, poorly fitted or top-dose-only effect, or another doubt; inactive = no such curve, though single readings can be large; an effect the other way counts as inactive or inconclusive. Potency is read from the fitted curve at half-maximal effect.

SMILES	aSyn yeast inh	MBNL1-CUG inh	FUS suppressor	Glioma ERSR ind	TDP-43 yeast inh	Abeta yeast res
COc1ccc(-c2nc3scc(CCNS(=O)(=O)c4c(C)cc(C)cc4C)n3n2)cc1OC	·	·	i	-3%	22µM*	i
Cn1c(=O)c2cc(S(=O)(=O)N3CCN(c4ccc(F)cc4)CC3)ccc2n(C)c1=O	·	·	i	·	·	·
O=C(COC(=O)c1cccc(Cl)c1Cl)NCc1cccs1	0%	·	i	-1%	13µM*	i
COC(=O)c1cc(C)sc1NC(=O)CCc1ccccc1	3%	2%	i	-4%	11µM*	i
COc1ccc(S(=O)(=O)NCCc2sc(-c3cccc(F)c3)nc2C)cc1	·	·	i	0%	25µM*	i
CC(=O)c1ccc(-c2cnc3c(NC=O)cc(-c4ccccc4Oc4ccccc4)cn23)cc1	11%	·	25µM*	6%	?	i
O=S(=O)(Nc1ccc2oc3c(c2c1)CCCC3)c1cc(Cl)ccc1Cl	·	·	i	20%	35µM*	?
CC(C)c1ccccc1NC(=O)CSc1nnc(COc2ccccc2Cl)o1	·	·	i	-3%	20µM*	i
Cc1ccc(C)c2sc(N3CCN(C(=O)c4ccco4)CC3)nc12	·	·	i	-1%	11µM*	i
Cc1ccc2c(c1)N(C(=O)Nc1cccc(C)c1C)CCO2	·	·	i	-3%	?	i
CC1CCCCN1C(=O)CSc1nc2ccccc2nc1Cc1ccc(Cl)cc1 (configuration not stated)	·	·	25µM*	-3%	0%	i
O=C(NCc1nnc2n1CCN(C(=O)/C=C/c1ccccc1)CC2)c1cccc(F)c1	·	·	·	-4%	·	·
CC(=C/c1ccc(C(C)C)cc1)/C=N/NC(=O)CSc1ccccn1	9%	·	i	1%	24%	i
Brc1cccc(-c2nc3c4ccccc4ccn3c2Cc2ccsc2)c1	0%	·	i	1%	?	i
O=C(CCC1N=C2c3ccccc3N=C(SCC(=O)Nc3ccc(F)cc3)N2C1=O)NCc1cccs1 (configuration not stated)	·	·	?	-2%	35µM*	i
CCCC(=O)Nc1nc(-c2ccc3c(c2)OCCO3)cs1	-19%	0%	i	-1%	10µM*	i
COc1ccccc1N1CCN(c2nc(CNC(=O)c3ccc(C)c(C)c3)nc3ccccc23)CC1	·	·	·	-6%	·	·
CN(C)C(=O)[C@@H]1C[C@@H](Sc2nc3ccccc3[nH]2)CN1Cc1ccnc2ccccc12	·	·	·	-4%	·	·
Clc1cccc(N2CCN(Cc3nnc(-c4ccccc4)o3)CC2)c1	8%	0%	i	1%	11µM*	i
O=C(c1cc(-c2ccncc2)nc2ccccc12)N1CCN(c2ccccc2O)CC1	-20%	4%	18µM*	-6%	-14%	i
CC(C)(O)C#Cc1ccc(CN2CCc3nnc(CCNC(=O)c4ccco4)n3CC2)cc1	·	·	·	-2%	·	·
O=C1c2ccccc2C(=O)C1c1ccc(O)cc1	1%	17%	i	7%	-11%[0.397 µM]	i
Cc1ccc(C(=O)Oc2ccc(Cl)c3cccnc23)cc1[N+](=O)[O-]	-48%	13%	·	-9%	?	i
O=S(=O)(NCc1csc(-c2cccs2)n1)c1ccc(Cl)cc1	15%	·	i	-3%	?	i
Nc1ccc2c(c1)-c1ccc(F)cc1C2=O	14µM*	·	·	8%	-17%	i
SMILES	aSyn yeast inh	MBNL1-CUG inh	FUS suppressor	Glioma ERSR ind	TDP-43 yeast inh	Abeta yeast res
CCC(=O)Nc1nc(-c2ccccc2)ns1	·	?	i	8%	8.9µM*	i
CCc1ccc(S(=O)(=O)Nc2ccc(Cl)cn2)cc1	-4%	1%	i	-3%	25%	i
Cc1cnc(-n2ncc(C(=O)NCCc3cccnc3)c2C)nc1-c1ccc(F)cc1	·	·	·	-1%	·	·
Cc1ccc2nc(/C(C#N)=C/c3ccc(-c4cccc(Cl)c4)o3)[nH]c2c1	·	·	i	3%	2µM*	i
O=S(=O)(c1ccc(F)cc1)N1CN(Cc2ccco2)c2nc3ccccc3nc21	-13%	16%	16µM*	0%	2%	i
Cc1cc(C)c(S(=O)(=O)n2ccc3ccccc32)c(C)c1	7%	-5%	i	-3%	19%	?
CC(C)(C)c1ccc(S(=O)(=O)NC(=O)C2(C)CCN2C(=O)c2cccc3ccccc23)cc1 (configuration not stated)	-6%	·	i	0%	20µM*	i
O=C(CN1Cc2ccccc2OC(c2ccsc2)C1)NCC1OCCc2ccccc21 (configuration not stated)	·	·	·	-2%	·	·
COC(=O)c1ccc2nc(-c3ccc(F)cc3)c(Cc3ccccc3OC)n2c1	-11%	·	i	·	22µM*	i
COc1ccc(CCNC[C@H](O)COc2cccc(C)c2)cc1OC	·	·	·	-3%	·	·
CCC1COCCS(=O)(=O)N1Cc1cccc(Cl)c1 (configuration not stated)	4%	-5%	i	-4%	?	i
CSc1nnc(Nc2ccccc2C)s1	3%	1%	i	-1%	11µM*	i
O=C(c1ccc(Cl)cc1)c1cc(-c2ccccn2)c(N2CCOCC2)s1	5%	9%	i	-7%	14µM*	i
Cc1cnc(-n2ncc(C(=O)N(C)CC3CCCN(C)C3)c2C2CC2)nc1-c1cccs1 (configuration not stated)	·	·	·	0%	·	·
COc1cc(C(=O)Oc2c(Sc3ccc(C)cc3)c(C)nn2-c2ccccc2)cc(OC)c1OC	·	·	i	1%	22µM*	i
COc1cccc(C2=C(C(C)=O)Sc3nncn3N2C(C)=O)c1	·	·	i	0%	35µM*	i
COc1ccc(CCNC(=O)c2ccc(CSc3ccc(Cl)cc3)o2)cc1OC	·	·	?	·	33µM*	·
CCOc1ccc(C(=O)NCC(=O)N2CCN(Cc3ccccc3)CC2)cc1	-12%	·	i	-6%	-5%	i
Cc1ccc(/C(N)=N/OC(=O)c2ccc(C)cc2Cl)cc1	-37%	·	·	-9%	4µM*	i
CC(C)Cn1c(N)c(C(=O)COC(=O)c2ccc(Cl)cc2)c(=O)n(C)c1=O	14%	-3%	i	-4%	·	i
